Laboratory results: the supplement of paper PMC4723716
± gives the uncertainty stated by the source. Over roughly 9,900 compounds, “viability index relative to DMSO control” has its median near 1; the lowest 2% begin near 0.85. The sample holds the lowest values, similar compounds and a random draw of the others, so the mix is not that of the screen.

Test system: Plasmodium falciparum NF54 stage V gametocytes
Assay: viability index relative to DMSO control (fraction); higher = less gametocyte killing
Conditions: 2.5 µM, incubation time: 72 h
Summary of the method: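 Gametocytes (P. falciparum NF54, stage V) were treated with compound at 2.5 µM for 72 hr at 37°C in low oxygen, in serum-free medium at 0.75% gametocytemia and 1.25% hematocrit. Counts of 20–70 µm2 red particles, taken from one field per well after MitoTracker Red CMXRos with saponin, were divided by the plate mean of solvent-only wells. This ratio is the viability index.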

[1] = library set: Broad Institute DOS

| SMILES | viability index [1] | viability index (library set: Broad Institute Blood Stage) |
| --- | --- | --- |
| C[C@@H]1CN([C@@H](C)CO)C(=O)c2cccc(NC(=O)C3CCOCC3)c2O[C@H]1CN(C)C(=O)Nc1cccc2ccccc12 | 0.966 ± 0.063 |  |
| Cc1noc(C)c1S(=O)(=O)N(C)C[C@@H]1Oc2c(NC(=O)c3ccc(-c4nccs4)cc3)cccc2C(=O)N([C@H](C)CO)C[C@@H]1C | 0.978 ± 0.068 |  |
| O=C(C[C@@H]1CC[C@@H]2NC[C@@H](O)COC[C@H]2O1)Nc1ccc(-c2ccccc2)cc1 | 1.06 ± 0.024 |  |
| CCCC(=O)Nc1ccc2c(c1)OC[C@H](C)N(CC1CCOCC1)C[C@@H](C)[C@H](OC)CN(C)C2=O | 1.02 ± 0.039 |  |
| C[C@H](CO)N1C[C@H](C)[C@H](CN(C)C(=O)Nc2cccc3ccccc23)Oc2ncccc2C1=O | 0.826 ± 0.021 |  |
| Cc1noc(C)c1S(=O)(=O)N(C)C[C@@H]1Oc2c(NC(=O)c3ccc(-c4nccs4)cc3)cccc2C(=O)N([C@@H](C)CO)C[C@@H]1C | 0.955 ± 0.036 |  |
| O=C(C[C@@H]1CC[C@H]2NC[C@@H](O)COC[C@@H]2O1)Nc1ccc(-c2ccccc2)cc1 | 0.826 ± 0.077 |  |
| Cc1cccc(S(=O)(=O)N2C[C@H]3[C@@H](c4ccccc42)[C@H](CO)N3Cc2ccc3c(c2)OCO3)c1 | 1.01 ± 0.012 |  |
| C[C@@H]1CN([C@@H](C)CO)C(=O)c2cccc(NC(=O)c3ccc(-c4nccs4)cc3)c2O[C@@H]1CN(C)C(=O)Nc1cccc2ccccc12 |  | 0.784 ± 0.023 |
| C[C@H](CO)N1C[C@H](C)[C@@H](CN(C)C(=O)Nc2ccc(C(F)(F)F)cc2)Oc2c(NC(=O)c3ccc(-c4nccs4)cc3)cccc2C1=O | 0.953 ± 0.018 |  |
| C[C@@H]1CN([C@@H](C)CO)C(=O)c2cccc(NC(=O)C3CCOCC3)c2O[C@@H]1CN(C)C(=O)Nc1cccc2ccccc12 | 0.974 ± 0.06 |  |
| Cc1noc(C)c1S(=O)(=O)N(C)C[C@@H]1Oc2c(NC(=O)c3ccc(-c4nccs4)cc3)cccc2C(=O)N([C@@H](C)CO)C[C@H]1C | 0.828 ± 0.018 |  |
| C[C@@H]1CN([C@@H](C)CO)C(=O)c2cccc(NC(=O)c3ccc(-c4nccs4)cc3)c2O[C@H]1CN(C)C(=O)Nc1ccc(C(F)(F)F)cc1 | 1.011 ± 0.0069 |  |
| COCC(=O)N1[C@H](C#N)[C@H](c2ccccc2-c2cccc(C)c2)[C@H]1CO | 1.15 ± 0.053 |  |
| C[C@@H]1CN([C@@H](C)CO)C(=O)c2cccc(NC(=O)c3ccc(-c4nccs4)cc3)c2O[C@@H]1CN(C)C(=O)Nc1ccc(C(F)(F)F)cc1 | 0.556 ± 0.084 |  |
| O=C(C1CCOCC1)N1CC(=O)N2[C@H](CO)[C@H](c3ccc(/C=C/c4ccccc4)cc3)[C@@H]2C1 | 0.99 ± 0.011 |  |
| C[C@H](CO)N1C[C@H](C)[C@H](CN(C)C(=O)Nc2ccc(C(F)(F)F)cc2)Oc2c(NC(=O)c3ccc(-c4nccs4)cc3)cccc2C1=O | 1.04 ± 0.021 |  |
| O=C(C[C@H]1CC[C@@H]2NC[C@H](O)COC[C@H]2O1)Nc1ccc(-c2ccccc2)cc1 | 1.0439 ± 3.9e-05 |  |
| C[C@@H]1CN([C@H](C)CO)C(=O)c2cccc(NC(=O)c3ccc(-c4nccs4)cc3)c2O[C@H]1CN(C)C(=O)Nc1ccc(C(F)(F)F)cc1 | 0.97 ± 0.025 |  |
